For 5 molecules, composite z-score and z-score results are on record in PubChem BioAssay.

Assay [1] is described as follows: small molecules captured by biotinylated probe aFSTL3 – biochemical, small-molecule microarray, fluorescence 635/667, stem cell growth factor project, primary screen (AID 1064).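 Also: measures binding of the biotinylated anti-FSTL3 antibody to printed compounds.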 Particulars: higher = more signal.
Assay [2] in a line: binders from COS7 lysate, DM2A8 probe, primary screen, torsin A project, cell lysate, small-molecule microarray, fluorescence 635/667 (AID 1065). As to conditions: higher = more signal, COS7 lysate expressing mutant human TOR1A.
The nature of assay [3]: small molecules captured by biotinylated probe aFGF2 – biochemical, small-molecule microarray, fluorescence 635/667, stem cell growth factor project, primary screen (AID 1067).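 Also: measures binding of biotinylated aFGF2 protein to printed compounds on slides; z-score merges feature fluorescence and signal-to-noise across triplicate slides.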 As to conditions: higher = more signal.
Assay [4] in a line: small molecules captured by biotinylated probe aFGF10 – biochemical, small-molecule microarray, fluorescence 635/667, stem cell growth factor project, primary screen (AID 1071).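 Also: score merges 667 nm spot intensity and signal to noise from triplicate slides.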 As to conditions: higher = more signal.
Assay [5] has as its target Neurogenic locus notch homolog protein 2 (Homo sapiens) (UniProt Q04721). As to the kind of experiment: small molecules binding Notch2 protein – biochemical, small-molecule microarray, 635 nm fluorescence, stem cell growth factors, primary screen (AID 1073). As to conditions: higher = more signal.
Assay [6] deals with Pro-neuregulin-1, membrane-bound isoform (Homo sapiens) (UniProt Q02297). As to the kind of experiment: small molecules binding neuregulin-1 protein – biochemical, small-molecule microarray, fluorescence 635/667, psychiatric disease protein project, primary screen (AID 1075).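 Also: score combines 667 nm spot fluorescence with signal to noise.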 Particulars: NRG1 binding, 635 nm fluorescence, higher = more signal.
Chain of Pro-neuregulin-1, membrane-bound isoform (Homo sapiens) (Q02297 whole entry, looked up, the tested form may be a part, canonical isoform): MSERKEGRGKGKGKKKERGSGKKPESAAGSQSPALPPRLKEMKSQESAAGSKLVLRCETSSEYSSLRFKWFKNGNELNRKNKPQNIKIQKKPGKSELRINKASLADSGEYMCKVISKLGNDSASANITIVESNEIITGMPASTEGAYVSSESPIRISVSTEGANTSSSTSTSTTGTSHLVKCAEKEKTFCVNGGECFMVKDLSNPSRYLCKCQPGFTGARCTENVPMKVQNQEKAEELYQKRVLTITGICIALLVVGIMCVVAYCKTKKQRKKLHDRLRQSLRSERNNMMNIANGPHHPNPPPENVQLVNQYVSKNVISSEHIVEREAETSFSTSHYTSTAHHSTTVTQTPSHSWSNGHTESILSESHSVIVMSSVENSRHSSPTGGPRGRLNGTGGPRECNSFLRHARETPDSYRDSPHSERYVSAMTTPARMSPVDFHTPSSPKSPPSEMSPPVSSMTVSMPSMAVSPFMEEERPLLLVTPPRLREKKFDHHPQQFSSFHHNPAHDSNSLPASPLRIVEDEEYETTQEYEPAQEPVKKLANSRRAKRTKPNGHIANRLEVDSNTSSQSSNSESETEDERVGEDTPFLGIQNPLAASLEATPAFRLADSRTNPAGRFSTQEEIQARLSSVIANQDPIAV
The subject of assay [7] is Neuregulin-1 EGF-like domain. As to the kind of experiment: small molecules binding NRG1 EGF domain – biochemical, small-molecule microarray, 635 nm fluorescence, primary screen (AID 1081).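 Also: binding of the protein to compounds printed on small-molecule microarray slides.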 As to conditions: higher = more signal.
Assay [8] can be described thus: FRG1 expression reporter modulators in myotubes – cell-based, C2C12 myotubes, firefly/Renilla luciferase, luminescence, FRG1 inhibition for FSHD, primary screen (AID 1084). Particulars: FRG1 promoter luciferase, higher = more signal, called active from +8 up or from −8 down.
Assay [9] is described as follows: small molecules captured by biotinylated probe aFST – biochemical, small-molecule microarray, fluorescence 635/667, stem cell growth factor project, primary screen (AID 1086).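 Also: score merges 667 nm fluorescence with signal-to-noise of each printed compound spot.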 As to conditions: higher = more signal.
Assay [10] in a line: binders of probe aHhip on microarray, primary screen, stem cell growth factor project, biochemical, small-molecule microarray, fluorescence 635/667 (AID 1087).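 Also: score merges spot fluorescence at 667nm with spot signal to noise ratio.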 As to conditions: higher = more signal.
Assay [11] has as its system PRMT1 (protein arginine N-methyltransferase 1). Briefly: small molecules binding arginine methyltransferase PRMT1 – biochemical, small-molecule microarray, 635 nm fluorescence, primary screen (AID 1088).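 Also: binding of Prmt1 protein to compounds spotted on small-molecule microarray slides.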 Particulars: higher = more signal.
Assay [12] in a line: growth effects on S. cerevisiae YJM789 – YJM789 clinical isolate, OD600, 24 h, basal, primary screen (AID 1089).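 Also: growth of clinical yeast isolate S. cerevisiae YJM 789 seeded 1000 cells per well; test concentration not given here.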 Particulars: higher = more signal, called active from +8 up or from −8 down.
Assay [13] can be described thus: S. pombe growth modifiers, basal conditions – strain 972, OD600, 24 h, no modulator, primary screen (AID 1090).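 Also: basal condition with compound alone and no growth modifier present; test concentration not given here.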 Particulars: S. pombe 972 growth, higher = more signal, called active from +8 up or from −8 down.
Assay [14] can be described thus: budding yeast growth modifiers under rapamycin – strain BY4716, OD600, 96 h, primary screen (AID 1091). Also: test concentration not given here. Particulars: S. cerevisiae BY4716 + rapamycin, higher = more signal, called active from +8 up or from −8 down.
In assay [15] the target is Torsin-1A-interacting protein 2 (Homo sapiens) (UniProt Q8NFQ8). Briefly: small molecules binding lysate-expressed LULL1 – cell lysate, human LULL1 lysate, 635/667 nm fluorescence, primary screen (AID 1092).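 Also: probe is lysate of COS7 cells overexpressing human LULL1; score merges per-feature 667 nm fluorescence with signal-to-noise.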 As to conditions: small-molecule microarray, hLULL1 lysate binding, 635 nm fluorescence; higher = more signal.
Chain of Torsin-1A-interacting protein 2 (Homo sapiens) (Q8NFQ8 whole entry, looked up): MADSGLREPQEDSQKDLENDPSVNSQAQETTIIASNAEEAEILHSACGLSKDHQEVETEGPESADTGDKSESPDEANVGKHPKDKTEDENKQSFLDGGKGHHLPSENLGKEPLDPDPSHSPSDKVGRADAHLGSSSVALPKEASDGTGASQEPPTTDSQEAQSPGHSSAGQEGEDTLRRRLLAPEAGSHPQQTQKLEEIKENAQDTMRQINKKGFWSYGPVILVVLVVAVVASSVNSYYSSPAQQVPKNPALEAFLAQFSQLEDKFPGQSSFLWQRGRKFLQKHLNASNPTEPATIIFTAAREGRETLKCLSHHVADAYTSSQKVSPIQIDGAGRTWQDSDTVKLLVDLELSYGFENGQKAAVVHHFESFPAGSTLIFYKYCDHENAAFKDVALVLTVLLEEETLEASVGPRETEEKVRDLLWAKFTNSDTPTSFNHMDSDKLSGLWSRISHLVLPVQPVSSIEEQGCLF
Assay [16] can be described thus: optical density change of DRC41 E. coli – strain DRC41, OD650, 24 h, E. coli filamentation project, primary screen (AID 1093).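 Also: MC1000 strain lacking acrAB efflux and sulA so SOS filamentation is blocked; test concentration not given here.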 As to conditions: E. coli DRC41 growth, higher = more signal, called active from +8 up or from −8 down.
The nature of assay [17]: probe aLefty2 binding to arrayed compounds – biochemical, biotinylated probe, 635/667 nm fluorescence, primary screen (AID 1094).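 Also: score merges spot fluorescence near 667 nm with spot signal-to-noise ratio.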 As to conditions: small-molecule microarray, higher = more signal.
Assay [18] relates to Noggin (protein binding on small-molecule microarray). As to the kind of experiment: small molecules binding Noggin protein – biochemical, 635/667 nm fluorescence, primary screen (AID 1095).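 Also: score merges 667 nm feature fluorescence with signal to noise over triplicate slides.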 Particulars: 635 nm fluorescence, higher = more signal.
For assay [19], the target named is Neurogenic locus notch homolog protein 3 (Homo sapiens) (UniProt Q9UM47). Briefly: small molecules binding NOTCH3 protein – biochemical, 635/667 nm fluorescence, primary screen (AID 1096). Particulars: small-molecule microarray, 635 nm fluorescence, higher = more signal.
Chain of Neurogenic locus notch homolog protein 3 (Homo sapiens) (Q9UM47 whole entry, looked up): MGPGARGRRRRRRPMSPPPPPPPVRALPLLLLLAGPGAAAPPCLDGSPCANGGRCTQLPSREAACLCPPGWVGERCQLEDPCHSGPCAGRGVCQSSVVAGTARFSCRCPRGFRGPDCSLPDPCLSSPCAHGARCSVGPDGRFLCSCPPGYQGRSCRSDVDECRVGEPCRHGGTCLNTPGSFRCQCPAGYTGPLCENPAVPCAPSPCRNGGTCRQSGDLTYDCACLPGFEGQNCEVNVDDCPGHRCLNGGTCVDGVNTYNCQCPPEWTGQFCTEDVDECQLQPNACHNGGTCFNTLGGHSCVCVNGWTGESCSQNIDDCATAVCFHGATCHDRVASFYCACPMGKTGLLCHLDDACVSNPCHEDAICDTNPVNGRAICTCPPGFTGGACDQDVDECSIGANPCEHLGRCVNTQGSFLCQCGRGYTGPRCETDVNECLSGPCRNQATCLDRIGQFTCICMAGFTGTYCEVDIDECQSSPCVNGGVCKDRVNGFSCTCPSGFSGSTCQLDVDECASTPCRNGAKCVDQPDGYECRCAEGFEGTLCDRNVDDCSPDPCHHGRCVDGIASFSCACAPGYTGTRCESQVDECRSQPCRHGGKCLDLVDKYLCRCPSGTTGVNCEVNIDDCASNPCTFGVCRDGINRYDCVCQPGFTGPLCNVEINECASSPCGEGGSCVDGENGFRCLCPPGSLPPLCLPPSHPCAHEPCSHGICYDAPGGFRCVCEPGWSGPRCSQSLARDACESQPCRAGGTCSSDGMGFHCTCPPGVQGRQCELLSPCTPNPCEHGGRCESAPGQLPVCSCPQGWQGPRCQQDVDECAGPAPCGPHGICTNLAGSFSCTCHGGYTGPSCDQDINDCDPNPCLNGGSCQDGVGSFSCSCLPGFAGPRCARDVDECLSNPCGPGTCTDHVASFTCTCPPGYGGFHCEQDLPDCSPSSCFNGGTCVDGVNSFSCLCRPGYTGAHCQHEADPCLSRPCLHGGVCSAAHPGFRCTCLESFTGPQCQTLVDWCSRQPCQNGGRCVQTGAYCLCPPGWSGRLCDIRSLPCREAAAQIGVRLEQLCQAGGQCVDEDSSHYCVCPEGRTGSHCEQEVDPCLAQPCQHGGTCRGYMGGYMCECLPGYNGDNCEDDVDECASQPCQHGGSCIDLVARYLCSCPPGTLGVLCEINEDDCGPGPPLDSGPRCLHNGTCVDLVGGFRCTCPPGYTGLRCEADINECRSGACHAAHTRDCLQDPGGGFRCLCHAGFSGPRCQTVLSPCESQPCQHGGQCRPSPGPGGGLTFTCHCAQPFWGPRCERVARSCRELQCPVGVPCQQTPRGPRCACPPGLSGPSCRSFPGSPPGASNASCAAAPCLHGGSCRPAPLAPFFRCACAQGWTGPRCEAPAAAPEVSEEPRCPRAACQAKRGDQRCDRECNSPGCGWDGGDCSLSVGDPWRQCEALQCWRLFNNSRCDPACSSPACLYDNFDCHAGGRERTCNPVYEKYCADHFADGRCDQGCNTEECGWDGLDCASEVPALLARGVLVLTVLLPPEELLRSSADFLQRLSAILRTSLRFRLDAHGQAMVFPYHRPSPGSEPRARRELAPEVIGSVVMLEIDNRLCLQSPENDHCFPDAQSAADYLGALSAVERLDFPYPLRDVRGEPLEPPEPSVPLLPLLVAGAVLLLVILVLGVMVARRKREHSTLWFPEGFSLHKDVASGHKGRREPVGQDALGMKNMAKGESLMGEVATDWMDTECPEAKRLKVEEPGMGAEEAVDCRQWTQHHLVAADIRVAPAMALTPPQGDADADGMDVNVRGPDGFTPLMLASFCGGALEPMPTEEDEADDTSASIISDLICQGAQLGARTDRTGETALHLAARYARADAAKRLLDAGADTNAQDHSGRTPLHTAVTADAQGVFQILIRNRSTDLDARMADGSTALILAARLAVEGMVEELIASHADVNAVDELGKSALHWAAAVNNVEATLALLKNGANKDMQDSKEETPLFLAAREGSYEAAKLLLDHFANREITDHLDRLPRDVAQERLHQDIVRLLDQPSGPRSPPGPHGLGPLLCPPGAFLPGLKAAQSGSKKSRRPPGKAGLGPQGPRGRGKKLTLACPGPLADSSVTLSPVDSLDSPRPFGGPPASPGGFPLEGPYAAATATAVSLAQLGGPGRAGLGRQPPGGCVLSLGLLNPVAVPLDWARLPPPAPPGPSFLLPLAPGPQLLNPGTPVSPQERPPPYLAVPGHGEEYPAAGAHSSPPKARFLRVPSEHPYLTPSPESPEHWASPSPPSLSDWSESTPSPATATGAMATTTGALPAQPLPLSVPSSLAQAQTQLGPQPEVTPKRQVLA
A short description of assay [20]: probe aEGFR binding to arrayed compounds – biochemical, biotinylated probe, 635/667 nm fluorescence, primary screen (AID 1097).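 Also: probe is a biotinylated anti-EGFR antibody binding compounds printed on slides; score combines fluorescence near 667 nm and signal to noise of each spot.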 As to conditions: small-molecule microarray, higher = more signal.

Activity calls are given as the source filed them.

In the case of `CCC(CC)C(O)C1C=CC2C(=O)N(c3ccccc3)C(=O)C2N1Nc1ccc(C#N)cc1` (stereo not given), the composite z-score was determined as 1.07 in assay [1]; 0.693 in assay [2]; 0.326 in [3]; 0.884 in [4]; 1.64 in assay [5]; 1.77 in assay [6]. Also, the composite z-score is 1.29 in assay [7]; 1.22 in [9]; -0.271 in assay [10]; 1.55 in [11]; 3.2 in [15]; 0.615 in assay [17]. The composite z-score was -0.136 in [18], 1.04 in [19] and 0.334 in assay [20]. Further, the z-score in [8] was -1.02 (inactive); in assay [12], -0.295 (inactive); in [13], 0.621 (inactive); in [14] it was 1.28 (inactive); in assay [16], -0.279 (inactive).
On to `CC(C)CNC(=O)[C@@]1(c2ccc([N+](=O)[O-])cc2)CC(=O)N(CC23CC4CC(CC(C4)C2)C3)[C@@H]1c1ccc(CO)cc1`, for which the composite z-score came out at 0.158 in assay [1]; 1.83 in assay [2]; 0.0201 in assay [3]; 0.39 in [4]; 0.994 in assay [5]; 0.65 in [6]. The composite z-score in [7] was 1.19; in assay [9], -0.0554; in assay [10], 0.075; in assay [11], 1.52; in assay [15], 2.14; in assay [17], 0.0054. The composite z-score in [18] is 0.661; in assay [19], 0.708; in assay [20], -0.0897. The z-score is -2.51 (inactive) in assay [8]; -1.73 (inactive) in [12]; -1.1 (inactive) in [13]; 0.226 (inactive) in [14]; 2.86 (inactive) in assay [16].
On to `O=C1N(CCS(=O)(=O)c2ccccc2)Cc2ccccc2C[C@]12N=C(c1ccc(OCCCO)cc1)O[C@@H]2c1ccccc1`, for which the composite z-score is 1.36 in assay [1]; 0.97 in assay [2]; 0.0901 in [3]; -0.0674 in assay [4]; 0.633 in assay [5]; 1.33 in assay [6]. For the same molecule, the composite z-score in assay [7] is 1.31; in assay [9], 0.607; in [10] it was -0.27; in [11] it was 1.54; in assay [15] it was 3.45; in [17] it was 0.366. The composite z-score in assay [18] amounted to 1.2; in assay [19], 1.05; in assay [20], 0.177. Moreover, the z-score in [8] is -0.436 (inactive); in assay [12] it was -0.452 (inactive); in assay [13] it was 1.2 (inactive); in assay [14], 4.94 (inactive); in assay [16] it was 0.175 (inactive).
Consider `COCCOC(=O)N1C(=O)[C@@]2(c3ccccc31)[C@H](C(=O)NC[C@H](O)c1ccccc1)[C@H]1C(=O)O[C@H](c3ccccc3)[C@H](c3ccccc3)N1[C@@H]2c1ccc(OCCO)cc1`, for which the composite z-score in assay [1] is -0.242; in assay [2], 0.591; in assay [3], -0.113; in assay [4] it was 0.36; in [5] it was 1.38; in assay [6], 0.977. Besides, the composite z-score is 1.08 in assay [7]; 0.53 in [9]; 0.0283 in [10]; 1.54 in assay [11]; 2.85 in [15]; -0.066 in [17]. Besides, the composite z-score in assay [18] is 1.81; in [19] it was 1.04; in [20], -0.023. In addition, the z-score was -0.31 (inactive) in assay [8]; 1.98 (inactive) in assay [12]; 1.64 (inactive) in assay [13]; 6.18 (inactive) in [14]; 1.77 (inactive) in assay [16].
With `[N-]=[N+]=NCc1ccccc1[C@@H]1OC(c2ccc(OCCCO)cc2)=N[C@]1(Cc1ccccc1)C(=O)N1CCCCC1`, the composite z-score was found to be 0.49 in [1]; 1.1 in assay [2]; 0.0703 in assay [3]; 1.05 in [4]; 1.5 in assay [5]; 1.18 in assay [6]. For the same molecule, the composite z-score in assay [7] worked out at 1.12; in assay [9], 1.49; in assay [10], 0.212; in [11], 1.15; in assay [15], 2.74; in [17], 0.332. Also, the composite z-score in assay [18] is 1.46; in assay [19], 1.07; in assay [20], 0.193. The z-score is -1.03 (inactive) in [8]; -0.202 (inactive) in [12]; -1.09 (inactive) in assay [13]; 1.66 (inactive) in [14]; 1.47 (inactive) in assay [16].
